Measured values reported in article PMC11006913.

Experiments:
Experiment in all cases: PBM; 200 nM protein, PBS
Settings in all cases: dsDNA, one strand shown
[1] = biological target: HESX1 (Homo sapiens, UniProt Q9UBX0 95-180, R165K)
[2] = biological target: SHOX (Homo sapiens, UniProt O15266 103-189)
[3] = biological target: ALX4 (Homo sapiens, UniProt Q9H161 200-286, Q225E)
[4] = biological target: HESX1 (Homo sapiens, UniProt Q9UBX0 95-180)
[5] = biological target: MSX2 (Homo sapiens, UniProt P35548 130-214, R199I)
[6] = biological target: ALX1 (Homo sapiens, UniProt Q15699 118-204, L144V)
[7] = biological target: ALX3 (Homo sapiens, UniProt O95076 139-225, N203Q)
[8] = biological target: SHOX (Homo sapiens, UniProt O15266 103-189, R173C)
[9] = biological target: ALX1 (Homo sapiens, UniProt Q15699 118-204, L144R)
[10] = biological target: ALX3 (Homo sapiens, UniProt O95076 139-225)
[11] = biological target: PROP1 (Homo sapiens, UniProt O75360 56-141)
[12] = biological target: HESX1 (Homo sapiens, UniProt Q9UBX0 95-180, R109Q)
[13] = biological target: PROP1 (Homo sapiens, UniProt O75360 56-141, R99H)
[14] = biological target: ALX3 (Homo sapiens, UniProt O95076 139-225, L168Q)
[15] = biological target: HESX1 (Homo sapiens, UniProt Q9UBX0 95-180, P111T)
[16] = biological target: ALX3 (Homo sapiens, UniProt O95076 139-225, L168V)
[17] = biological target: PROP1 (Homo sapiens, UniProt O75360 56-141, F88S)
[18] = biological target: HESX1 (Homo sapiens, UniProt Q9UBX0 95-180, F115L)
[19] = biological target: ALX1 (Homo sapiens, UniProt Q15699 118-204)
[20] = biological target: ALX3 (Homo sapiens, UniProt O95076 139-225, N203S)
Sequence of ALX3 (Homo sapiens, UniProt O95076 139-225, N203S) (O95076 139-225 N203S): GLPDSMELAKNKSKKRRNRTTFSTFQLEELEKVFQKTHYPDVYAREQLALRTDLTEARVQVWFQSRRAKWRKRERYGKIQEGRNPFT

Sequence of HESX1 (Homo sapiens, UniProt Q9UBX0 95-180, R165K) (Q9UBX0 95-180 R165K): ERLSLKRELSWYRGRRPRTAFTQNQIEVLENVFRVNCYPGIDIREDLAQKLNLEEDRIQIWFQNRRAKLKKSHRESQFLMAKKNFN
Sequence of ALX3 (Homo sapiens, UniProt O95076 139-225, L168Q) (O95076 139-225 L168Q): as the sequence (O95076 139-225 N203S) above, with L30Q, S65N counted along it
Sequence of ALX3 (Homo sapiens, UniProt O95076 139-225, N203Q) (O95076 139-225 N203Q): as the sequence (O95076 139-225 N203S) above, with S65Q counted along it
Sequence of HESX1 (Homo sapiens, UniProt Q9UBX0 95-180) (Q9UBX0 95-180): as the sequence (Q9UBX0 95-180 R165K) above, with K71R counted along it
Sequence of SHOX (Homo sapiens, UniProt O15266 103-189) (O15266 103-189): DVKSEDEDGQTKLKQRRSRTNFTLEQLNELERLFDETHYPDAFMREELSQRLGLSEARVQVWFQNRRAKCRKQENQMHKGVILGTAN
Sequence of ALX4 (Q9H161 200-286 Q225E): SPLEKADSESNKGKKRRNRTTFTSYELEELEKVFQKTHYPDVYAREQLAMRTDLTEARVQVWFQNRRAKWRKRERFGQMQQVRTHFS
Sequence of HESX1 (Homo sapiens, UniProt Q9UBX0 95-180, R109Q) (Q9UBX0 95-180 R109Q): as the sequence (Q9UBX0 95-180 R165K) above, with R15Q, K71R counted along it
Sequence of PROP1 (Homo sapiens, UniProt O75360 56-141, R99H) (O75360 56-141 R99H): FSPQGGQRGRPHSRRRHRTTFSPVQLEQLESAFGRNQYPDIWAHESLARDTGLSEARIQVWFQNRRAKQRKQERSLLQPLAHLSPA
Sequence of PROP1 (Homo sapiens, UniProt O75360 56-141) (O75360 56-141): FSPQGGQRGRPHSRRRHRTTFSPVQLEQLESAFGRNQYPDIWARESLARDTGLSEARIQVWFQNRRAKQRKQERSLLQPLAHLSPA
Sequence of ALX3 (Homo sapiens, UniProt O95076 139-225, L168V) (O95076 139-225 L168V): as the sequence (O95076 139-225 N203S) above, with L30V, S65N counted along it
Sequence of MSX2 (P35548 130-214 R199I): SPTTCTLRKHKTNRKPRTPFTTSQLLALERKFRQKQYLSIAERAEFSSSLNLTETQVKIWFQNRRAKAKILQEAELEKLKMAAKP
Sequence of PROP1 (Homo sapiens, UniProt O75360 56-141, F88S) (O75360 56-141 F88S): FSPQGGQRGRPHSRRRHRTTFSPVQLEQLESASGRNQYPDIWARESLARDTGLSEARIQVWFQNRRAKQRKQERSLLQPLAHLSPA
Sequence of HESX1 (Homo sapiens, UniProt Q9UBX0 95-180, P111T) (Q9UBX0 95-180 P111T): as the sequence (Q9UBX0 95-180 R165K) above, with P17T, K71R counted along it
Sequence of ALX1 (Homo sapiens, UniProt Q15699 118-204, L144R) (Q15699 118-204 L144R): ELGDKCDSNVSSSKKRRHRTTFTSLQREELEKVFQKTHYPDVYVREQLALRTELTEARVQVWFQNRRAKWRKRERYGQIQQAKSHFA
Sequence of ALX1 (Homo sapiens, UniProt Q15699 118-204) (Q15699 118-204): as the sequence (Q15699 118-204 L144R) above, with R27L counted along it
Sequence of SHOX (Homo sapiens, UniProt O15266 103-189, R173C) (O15266 103-189 R173C): as the sequence (O15266 103-189) above, with R71C counted along it
Sequence of HESX1 (Homo sapiens, UniProt Q9UBX0 95-180, F115L) (Q9UBX0 95-180 F115L): as the sequence (Q9UBX0 95-180 R165K) above, with F21L, K71R counted along it
Sequence of ALX3 (Homo sapiens, UniProt O95076 139-225) (O95076 139-225): as the sequence (O95076 139-225 N203S) above, with S65N counted along it
Sequence of ALX1 (Homo sapiens, UniProt Q15699 118-204, L144V) (Q15699 118-204 L144V): as the sequence (Q15699 118-204 L144R) above, with R27V counted along it

Sequence | binding signal [1] | binding signal [2] | binding signal [3] | binding signal [4] | binding signal [5] | binding signal [6] | binding signal [7] | binding signal [8] | binding signal [9] | binding signal [10] | binding signal [11] | binding signal [12] | binding signal [13] | binding signal [14] | binding signal [15] | binding signal [16] | binding signal [17] | binding signal [18] | binding signal [19] | binding signal [20]
CATAATTA | 12.9 upbm affinity estimate (log intensity, higher = more binding, comparable within an allelic series) | 12.4 upbm affinity estimate (log intensity, higher = more binding, comparable within an allelic series) | 13.7 upbm affinity estimate (log intensity, higher = more binding, comparable within an allelic series) | 12.9 upbm affinity estimate (log intensity, higher = more binding, comparable within an allelic series) | 12.8 upbm affinity estimate (log intensity, higher = more binding, comparable within an allelic series) | 12 upbm affinity estimate (log intensity, higher = more binding, comparable within an allelic series) | 8.61 upbm affinity estimate (log intensity, higher = more binding, comparable within an allelic series) | 10 upbm affinity estimate (log intensity, higher = more binding, comparable within an allelic series) | 11.6 upbm affinity estimate (log intensity, higher = more binding, comparable within an allelic series) | 12.6 upbm affinity estimate (log intensity, higher = more binding, comparable within an allelic series) | 11.8 upbm affinity estimate (log intensity, higher = more binding, comparable within an allelic series) | 9.21 upbm affinity estimate (log intensity, higher = more binding, comparable within an allelic series) | 11.5 upbm affinity estimate (log intensity, higher = more binding, comparable within an allelic series) | 10.8 upbm affinity estimate (log intensity, higher = more binding, comparable within an allelic series) | 11.3 upbm affinity estimate (log intensity, higher = more binding, comparable within an allelic series) | 10.4 upbm affinity estimate (log intensity, higher = more binding, comparable within an allelic series) | 8.12 upbm affinity estimate (log intensity, higher = more binding, comparable within an allelic series) | 7.94 upbm affinity estimate (log intensity, higher = more binding, comparable within an allelic series) | 12.6 upbm affinity estimate (log intensity, higher = more binding, comparable within an allelic series) | 8.73 upbm affinity estimate (log intensity, higher = more binding, comparable within an allelic series)
ATTAATTG | 13 upbm affinity estimate (log intensity, higher = more binding, comparable within an allelic series) | 12.3 upbm affinity estimate (log intensity, higher = more binding, comparable within an allelic series) | 13.8 upbm affinity estimate (log intensity, higher = more binding, comparable within an allelic series) | 12.9 upbm affinity estimate (log intensity, higher = more binding, comparable within an allelic series) | 13.1 upbm affinity estimate (log intensity, higher = more binding, comparable within an allelic series) | 12.1 upbm affinity estimate (log intensity, higher = more binding, comparable within an allelic series) | 8.48 upbm affinity estimate (log intensity, higher = more binding, comparable within an allelic series) | 9.84 upbm affinity estimate (log intensity, higher = more binding, comparable within an allelic series) | 11.7 upbm affinity estimate (log intensity, higher = more binding, comparable within an allelic series) | 12.7 upbm affinity estimate (log intensity, higher = more binding, comparable within an allelic series) | 11.7 upbm affinity estimate (log intensity, higher = more binding, comparable within an allelic series) | 9.92 upbm affinity estimate (log intensity, higher = more binding, comparable within an allelic series) | 12 upbm affinity estimate (log intensity, higher = more binding, comparable within an allelic series) | 11 upbm affinity estimate (log intensity, higher = more binding, comparable within an allelic series) | 11.6 upbm affinity estimate (log intensity, higher = more binding, comparable within an allelic series) | 10.5 upbm affinity estimate (log intensity, higher = more binding, comparable within an allelic series) | 8 upbm affinity estimate (log intensity, higher = more binding, comparable within an allelic series) | 8.15 upbm affinity estimate (log intensity, higher = more binding, comparable within an allelic series) | 12.6 upbm affinity estimate (log intensity, higher = more binding, comparable within an allelic series) | 8.67 upbm affinity estimate (log intensity, higher = more binding, comparable within an allelic series)
TAATTATA | 12.8 upbm affinity estimate (log intensity, higher = more binding, comparable within an allelic series) | 12.3 upbm affinity estimate (log intensity, higher = more binding, comparable within an allelic series) | 13.9 upbm affinity estimate (log intensity, higher = more binding, comparable within an allelic series) | 12.9 upbm affinity estimate (log intensity, higher = more binding, comparable within an allelic series) | 13 upbm affinity estimate (log intensity, higher = more binding, comparable within an allelic series) | 12 upbm affinity estimate (log intensity, higher = more binding, comparable within an allelic series) | 8.6 upbm affinity estimate (log intensity, higher = more binding, comparable within an allelic series) | 9.85 upbm affinity estimate (log intensity, higher = more binding, comparable within an allelic series) | 11.6 upbm affinity estimate (log intensity, higher = more binding, comparable within an allelic series) | 12.8 upbm affinity estimate (log intensity, higher = more binding, comparable within an allelic series) | 11.7 upbm affinity estimate (log intensity, higher = more binding, comparable within an allelic series) | 9.16 upbm affinity estimate (log intensity, higher = more binding, comparable within an allelic series) | 11.7 upbm affinity estimate (log intensity, higher = more binding, comparable within an allelic series) | 10.9 upbm affinity estimate (log intensity, higher = more binding, comparable within an allelic series) | 11.5 upbm affinity estimate (log intensity, higher = more binding, comparable within an allelic series) | 10.6 upbm affinity estimate (log intensity, higher = more binding, comparable within an allelic series) | 8.03 upbm affinity estimate (log intensity, higher = more binding, comparable within an allelic series) | 8.06 upbm affinity estimate (log intensity, higher = more binding, comparable within an allelic series) | 12.7 upbm affinity estimate (log intensity, higher = more binding, comparable within an allelic series) | 8.74 upbm affinity estimate (log intensity, higher = more binding, comparable within an allelic series)
AATTAATA | 12.2 upbm affinity estimate (log intensity, higher = more binding, comparable within an allelic series) | 12 upbm affinity estimate (log intensity, higher = more binding, comparable within an allelic series) | 13.4 upbm affinity estimate (log intensity, higher = more binding, comparable within an allelic series) | 12.1 upbm affinity estimate (log intensity, higher = more binding, comparable within an allelic series) | 12.5 upbm affinity estimate (log intensity, higher = more binding, comparable within an allelic series) | 11.8 upbm affinity estimate (log intensity, higher = more binding, comparable within an allelic series) | 8.72 upbm affinity estimate (log intensity, higher = more binding, comparable within an allelic series) | 9.56 upbm affinity estimate (log intensity, higher = more binding, comparable within an allelic series) | 11.6 upbm affinity estimate (log intensity, higher = more binding, comparable within an allelic series) | 12.5 upbm affinity estimate (log intensity, higher = more binding, comparable within an allelic series) | 11.3 upbm affinity estimate (log intensity, higher = more binding, comparable within an allelic series) | 9.32 upbm affinity estimate (log intensity, higher = more binding, comparable within an allelic series) | 11.4 upbm affinity estimate (log intensity, higher = more binding, comparable within an allelic series) | 10.7 upbm affinity estimate (log intensity, higher = more binding, comparable within an allelic series) | 10.8 upbm affinity estimate (log intensity, higher = more binding, comparable within an allelic series) | 10.3 upbm affinity estimate (log intensity, higher = more binding, comparable within an allelic series) | 8.02 upbm affinity estimate (log intensity, higher = more binding, comparable within an allelic series) | 8.27 upbm affinity estimate (log intensity, higher = more binding, comparable within an allelic series) | 12.3 upbm affinity estimate (log intensity, higher = more binding, comparable within an allelic series) | 8.82 upbm affinity estimate (log intensity, higher = more binding, comparable within an allelic series)
